Measured values: PubChem BioAssay AID463173 (ICCB-Longwood Screening Facility, Harvard Medical School, 2010)
The campaign covered roughly 52,000 compounds. About 1,700 (3.3%) were called active. The entries come from a sample that favours actives as a whole. A number with no mark means an inactive call. Cut-off read from the data, not from the text of the source: active = survival mostly below about 52% (no sharp cut-off); inactive = mostly above about 56%.

Test system: Wild type
Test: S. aureus survival, RN4220 and DeltatarO strains – OD600, teichoic acid synthesis inhibitors, primary screen (AID 463173)
Details: S. aureus RN4220 wild type/DeltatarO growth, OD600, 18 h, hits give low values, screened at 18.75 µg/mL (by protocol)

Compound | survival
Cc1cccc(-c2nc(CN3CCCC(C(=O)N4CCN(c5cc(Cl)ccc5C)CC4)C3)c(C)o2)c1 (stereo unspecified) | 75%
CC(C)OCCCNC(=O)c1ccc(Cn2c(=O)c3cccn3c3cccnc32)cc1 | 111%
Nc1nonc1-c1nc2ccccc2n1Cc1ccc(Br)cc1 | 93%
NC(=O)c1ccccc1NC(=O)c1ccc(-c2ccc(Br)cc2)o1 | 95%
Cc1cccn2c(=O)c(C(=O)NCCc3ccc(Cl)cc3)cnc12 | 77%
CC(C)CN(CC(C)C)CC(O)Cn1cc(/C=C/C(=O)c2ccccc2)c2ccccc21 (stereo unspecified) | 40%
CCOC(=O)c1c(C)n(-c2ccccc2)c2ccc(OC(=O)c3cccc(C)c3)cc12 | 50%
CCn1c(=O)c2cc(C(=O)N(C)c3cc(C)ccc3C)sc2c2ccccc21 | 125%
COC(=O)COc1ccc(Oc2nc(NC(C)(C)C)nc(N(C)C)n2)nn1 | 85%
O=C(Nc1ccc(N2CCC(N3CCCCC3)CC2)c(C(=O)O)c1)c1ccc(Br)cc1 | 75%
COC(=O)c1sc2cccc(F)c2c1S(=O)(=O)Nc1cc(OC)cc(OC)c1 | 0% (active)
CCN(CC)c1cc(C)c2cc(NC(=O)/C=C/c3ccccc3Cl)ccc2n1 | 76%
O=C(NCc1ccc(Cl)cc1)c1ccc2oc(=O)n(Cc3ccccc3)c2c1 | 129%
Cc1ccc(-n2c(SCC(=O)O)nc3sc4c(c3c2=O)CCCC4)cc1 | 73%
COCCNC(=O)CSc1nc(-c2ccc(C)cc2)nc2c1c(=O)n(C)c(=O)n2C | 77%
CC(=O)c1ccc(N2CCN(S(=O)(=O)c3ccc(-c4cc(C)no4)s3)CC2)cc1 | -6% (active)
Cc1sc(-n2cccc2)c(C(C)NC(=O)Nc2cccc(C(F)(F)F)c2)c1C (stereo unspecified) | 6% (active)
CCc1ccc(NC(=O)CN2CCSc3ccc(S(=O)(=O)N4CCCC4)cc32)cc1 | -6% (active)
COC(=O)c1ccc(NC(=O)CCCC(=O)OCC(=O)c2ccc(Cl)cc2)cc1 | 87%
CCCCn1c(C2CC(=O)N(c3ccc(OCC)cc3)C2)nc2ccccc21 (stereo unspecified) | 84%
COc1cccc(C2C=C(c3ccc(C)c(C)c3)Nc3nnnn32)c1OC (stereo unspecified) | 71%

Compound | survival
Cc1cccc(C)c1Nc1c(-c2ccsc2)nc2cccc(C)n12 | 32%
CCc1ccc(S(=O)(=O)Nc2ccc3oc(C)c(C(=O)OCCOC)c3c2)cc1 | 60%
O=C(COC(=O)CCCC1=NS(=O)(=O)c2ccccc2N1)Nc1ccc(Br)cc1 | 81%
Cc1ccc(-n2c(=O)c3c(C)c(C)sc3n(Cc3ccc(F)cc3Cl)c2=O)cc1C | 60%
CC(=O)N1CCCc2cc(S(=O)(=O)N3CCCC(C(=O)Nc4ccc(C)c(F)c4)C3)ccc21 (stereo unspecified) | 73%
Cc1ccc(C)c(OCCn2c(C3CC(=O)N(Cc4ccc(F)cc4)C3)nc3ccccc32)c1 (stereo unspecified) | -16% (active)
COc1ccccc1N1CCN(Cc2nnc(-c3ccccc3C)o2)CC1 | 82%
Cc1ccc(Nc2cc(-c3ccccc3)nc(C)n2)cc1 | 37%
COc1ccc(C(=O)Oc2c(Sc3ccc(C)cc3)c(C)nn2C(C)(C)C)cc1OC | 127%
Cc1ccccc1Cn1nnc2sc3c(c2c1=O)CCCC3 | 0% (active)
COc1ccc(-n2c(-c3ccc(Cl)cc3)cc3c2CC(C)(C)CC3=O)c(OC)c1 | 3% (active)
O=C(CSc1nc2ccccc2n1Cc1ccccc1F)NCc1ccccc1 | 99%
O=C(NCC12CC3CC(CC(C3)C1)C2)c1cc2nc(-c3ccccc3)cc(C(F)(F)F)n2n1 | -12% (active)
Cc1nn(-c2ccc(F)cc2)c(-n2cccc2)c1C(=O)NCCc1ccc(Cl)cc1 | 54%
CCCCN(C)CC(O)Cn1cc(/C=C/C(=O)c2ccc(C)cc2)c2ccccc21 (stereo unspecified) | 15% (active)
O=C(/C=C\c1ccco1)Oc1cccc2cccnc12 | 1% (active)
COc1ccc(-c2nnc(SCC(=O)Oc3c(C)cccc3C)o2)cc1OC | 117%
CC(=O)c1ccc(NC(=O)COCc2cc(-c3ccco3)on2)cc1 | 129%
C=C(C)Cn1c(SCC(=O)c2ccccc2)nc2sc3c(c2c1=O)CCCC3 | 84%
Cc1ccc(Nc2c3c(nc4ccccc24)CCC3)cc1F | 2% (active)
Cc1ccc(CCNC(=O)CCSCc2ccccc2F)cc1 | -6% (active)

Compound | survival
C#CC(C)(CC)NC(=O)Cn1nnc(-c2ccc(OCc3ccccc3C)cc2)n1 (stereo unspecified) | 143%
Cc1ccc2oc(=O)n(CCNC(=O)Nc3ccccc3Cl)c2c1 | 90%
CCc1ccc(-c2nc(CS(=O)CC(=O)NCc3ccc(F)cc3)c(C)o2)cc1 (stereo unspecified) | 73%
COc1ccc(Cc2nnc(C(=O)NCCCN3CCN(c4ccccc4F)CC3)o2)cc1OC | 87%
COC(=O)c1ccccc1NC(=O)c1nc(-c2ccc(C)cc2)n2c1CCCCC2 | 86%
O=C(c1ccccc1)N1CCCC(c2nc3c(nnn3Cc3ccc(F)cc3F)c(=O)[nH]2)C1 (stereo unspecified) | 104%
Cc1cc(F)ccc1NC(=O)Cn1cc(S(=O)(=O)NC(C)C)c(S(=O)(=O)NC(C)C)c1 | 73%
Cc1ccc(OC(=O)CSc2nnc(CNC(=O)c3ccccc3)o2)cc1 | 87%
CCCOc1ccc(C2C(=O)N(C3CCC(C)CC3)CC(=O)N2CCC2=CCCCC2)cc1OC (stereo unspecified) | 87%
Cc1ccc2nc(N3CCC(C(=O)N4CCN(c5cccc(Cl)c5)CC4)CC3)[nH]c2c1 | 74%
Cc1c(Cl)cccc1NC(=O)CCS(=O)(=O)c1ccc2c(c1)CC(=O)N2C | 85%
O=C(CS(=O)(=O)c1cccc2nsnc12)Nc1cc(F)ccc1F | 97%
COc1ccc(CCC(=O)NCc2ccc3c(c2)CCN3C(=O)c2cccc(C)c2)cc1 | 67%
CCOc1ccc(C2CC(=O)Nc3c2c(=O)[nH]c2ncnn32)cc1 (stereo unspecified) | 68%
Cc1cccc(OCCCC(=O)Nc2sc3c(c2C(N)=O)CCC(C)C3)c1 (stereo unspecified) | 88%
NC(=S)N/N=C/c1ccccc1OCC(=O)O | 96%
Cc1cc(Cl)ccc1NC(=O)CCn1nc(C)c2c(C)n(-c3ccccc3)nc2c1=O | 68%
Cc1cccc(-n2c(=O)c3c4c(sc3n3cnnc23)CCCC4)c1 | 72%
CCCN(CCC)CCNC(=O)c1cc2c(-c3ccccc3F)nn(C)c2s1 | 97%
